NTMT1 inh = Primary qHTS for Inhibitors of N-terminal methyltransferase 1 (NTMT1): MTaseGlo Assay; NTMT1 MTase-Glo SAH luminescence, purified enzyme; Potency, µM (titrated, usually from 114 µM), without a hit: at the highest dose activity change, negative = inhibition, usual class: inhibitors; N-terminal Xaa-Pro-Lys N-methyltransferase 1 (Homo sapiens), Q9BV86; AID 1645870, 2021; actives 2.5% (n = 59,000);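 note: potency is the fitted concentration of half-maximal effect; plate controls were DMSO vehicle for no effect and no enzyme for full effect; nearly all actives have a fitted effect of over 65% in size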
HTT promoter inh = Primary qHTS for Identification of Small Molecule Inhibitors of Huntingtin Promoter Activity | actives 0.93% (n = 48,000) | AID 1508623, 2021 | Potency, µM (doses to about 57.5 µM), for inactives: at the top dose activity change, negative = inhibition, most hits filed as inhibitors | HEK293 HTT promoter firefly luciferase reporter, 24 h; note: potency is the fitted concentration of half-maximal effect; nearly all actives have a fitted effect of over 50% in size
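HEK293 Fluc reporter, 2,500 cells/well, 24 h pre-culture; cpds up to 57.5 uM final, 24 h 37 degrees C; Dual-Glo, 10 min RT; normalized vehicle = 0%, zero RLU = -100%.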
HTT-AS promoter = Primary qHTS for Identification of Small Molecule Activators of Huntingtin-Antisense Promoter Activity. AID 1508624, 2021. actives 0.24% (n = 48,000). Potency, µM (titrated, usually from 57.5 µM), for inactives: at the highest dose activity change, positive = activation, actives largely listed as activators. HEK293 HTT-AS promoter firefly luciferase reporter, 24 h; response scale: percent change from vehicle, -100% = no light; note: potency is the fitted concentration of half-maximal effect; nearly all actives have a fitted effect of over 55% in size
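Quantitative HTS used concentration series of up to 57.5 uM final on HEK293 luciferase reporter cells, 24 h at 37 degrees C. Readout was Dual-Glo firefly luminescence.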
Sfp qHTS opt = qHTS Assay for Inhibitos of Bacillus subtilis Sfp phosphopantetheinyl transferase (PPTase): Chemistry Optimization Followup | actives 78% (n = 230) | shares compounds with NTMT1 inh | Potency, µM (doses to about 114 µM), without a hit: at the highest dose activity change, negative = inhibition, actives largely listed as inhibitors | purified Sfp PPTase enzyme activity, qHTS
Bsub HM489 growth = qHTS for Inhibitos of Bacillus subtilis Sfp phosphopantetheinyl transferase (PPTase): Chemistry Optimization Followup in B. Subtilis HM489 | shares compounds with NTMT1 inh | B. subtilis HM489 (acpS-) growth, BacTiter-Glo, 5 h | Potency, µM (top dose mostly 114 µM), for the others: top-dose activity change, negative = inhibition, hits mostly inhibitors | actives 50% (n = 220) | AID 540353, 2011
Sfp PPTase gel = Gel-Based Assay for Inhibitos of Bacillus subtilis Sfp phosphopantetheinyl transferase (PPTase): Chemistry Optimization Followup; shares compounds with NTMT1 inh; purified Sfp PPTase, gel-based product detection; Potency, µM (top dose mostly 250 µM), inactives show top-dose activity change, negative = inhibition, most hits filed as inhibitors; actives 54% (n = 220); AID 540355, 2011
Sfp SAR2 = qHTS Assay for Inhibitors of Bacillus subtilis Sfp phosphopantetheinyl transferase (PPTase): SAR Round 2; shares compounds with NTMT1 inh; purified Sfp enzyme, PPTase activity, qHTS; Potency, µM (top dose mostly 57.1 µM), without a hit: at the highest dose activity change, negative = inhibition, hits mostly inhibitors; actives 87% (n = 230)
HSD17B4 counter = Extended Characterization of HPGD Inhibitors: Counterscreen Against HSD17b4; actives 10% (n = 230); purified HSD17B4, estradiol/NAD+, NADH fluorescence; Potency, µM (series often up to 57.1 µM), without a hit: at the top dose activity change, negative = inhibition, most hits filed as inhibitors; shares compounds with NTMT1 inh
ALDH1A1 counter = Extended Characterization of HPGD Inhibitors: Counterscreen Against ALDH1A1; recombinant ALDH1A1, NADH fluorescence, propionaldehyde/NAD+; AID 743195, 2013; actives 93% (n = 230); shares compounds with NTMT1 inh; Potency, µM (doses to about 57.1 µM), without a hit: at the top dose activity change, negative = inhibition, usual class: inhibitors
NNMT counter = Counterscreen qHTS for Inhibitors of N-terminal methyltransferase 1 (NTMT1): NNMT MTaseGlo assay; NNMT MTase-Glo luminescence, SAH detection; actives 10% (n = 120); Potency, µM (titrated, usually from 57.1 µM), for inactives: at the top dose activity, negative = inhibition, hits mostly inhibitors; shares compounds with NTMT1 inh
Target sequence (P40261 whole entry, looked up): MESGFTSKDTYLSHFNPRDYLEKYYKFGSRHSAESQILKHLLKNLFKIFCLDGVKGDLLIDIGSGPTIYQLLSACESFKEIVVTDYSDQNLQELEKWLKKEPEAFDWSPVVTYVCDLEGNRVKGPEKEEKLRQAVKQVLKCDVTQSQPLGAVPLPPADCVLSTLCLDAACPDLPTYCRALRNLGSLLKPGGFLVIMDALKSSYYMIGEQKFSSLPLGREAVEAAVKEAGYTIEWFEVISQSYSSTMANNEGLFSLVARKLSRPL
Starred values were filed as active, the others as inactive; ? = inconclusive; / = no result shown; ! = not confirmed by another sample; [ ] = another dose, or the depositor's remark. This is a sample that favours compounds with a hit; in the whole collection about 2.4% have one here. Calls come from the whole dose curve; as a rule, active = well fitted curve in the direction sought with a large enough effect; inconclusive = small, poorly fitted or top-dose-only effect, or another doubt; inactive = no such curve, though single readings can be large; an effect the other way counts as inactive or inconclusive.

SMILES	NTMT1 inh	HTT promoter inh	HTT-AS promoter	NNMT counter	others
Cc1ccc(OCCn2c(CCNC(=O)c3ccc4ccccc4c3)nc3ccccc32)cc1	1.4%[57.5 µM]	/	/	/
Cc1ccnc(NC(=S)NCCNc2cccc(C(F)(F)F)c2)c1	?	/	/	/	Sfp qHTS opt=?;Bsub HM489 growth=?;Sfp PPTase gel=-17.7%;Sfp SAR2=6.46µM*;HSD17B4 counter=6.07µM*;ALDH1A1 counter=19.2µM*
Cc1ccnc(NC(=S)N2CCN(c3ccc(Cl)c(Cl)c3)CC2)c1	?	/	/	/	Sfp qHTS opt=1.18µM*;Bsub HM489 growth=2.64µM*;Sfp PPTase gel=-63.4%;Sfp SAR2=0.73µM*;HSD17B4 counter=-10.3%;ALDH1A1 counter=2.41µM*
O=C(/C=C\n1cnc(-c2cc(C(F)(F)F)cc(C(F)(F)F)c2)n1)NNc1ccccn1	15.9%	/	/	/
C[C@@H]1O[C@@H](O[C@H]2[C@H](O[C@H]3[C@H](O[C@H]4CC[C@@]5(C)C(CC[C@]6(C)C5CC=C5[C@@H]7CC(C)(C)CC[C@]7(C(=O)O[C@@H]7O[C@H](CO)[C@@H](O[C@@H]8O[C@@H](C)[C@H](O)[C@@H](O)[C@H]8O)[C@H](O)[C@H]7O)CC[C@]56C)C4(C)C)OC[C@H](O)[C@@H]3O)O[C@H](CO)[C@@H](O)[C@@H]2O)[C@H](O)[C@H](O)[C@H]1O (stereo not given in full)	1.0%[6.45 µM]	/	/	/
Cc1cc(C)c(S(=O)(=O)N(CCc2cccc(Br)c2)Cc2ccc(-c3cccc(S(C)(=O)=O)c3)cc2)c(C)c1	8.9%	/	/	/
CC(=O)O[C@H]1[C@H](O[C@H]2CC[C@]34C[C@]35CC[C@]3(C)[C@@H]([C@@]6(C)CC[C@@H](C(C)(C)O)O6)[C@@H](O)C[C@@]3(C)[C@@H]5C[C@H](O[C@@H]3O[C@H](CO)[C@@H](O)[C@H](O)[C@H]3O)[C@H]4C2(C)C)OC[C@@H](OC(C)=O)[C@@H]1O	-6.1%[57.5 µM]	/	/	/
Cc1cc(C)nc(NC(=S)N2CCN(c3nccs3)CC2)c1	?	/	/	/	Sfp qHTS opt=?;Bsub HM489 growth=-27.0%;Sfp PPTase gel=20µM*!;Sfp SAR2=4.08µM*!;HSD17B4 counter=-15.1%;ALDH1A1 counter=10.8µM*
Cc1ccc(C(C)C)cc2c(C)ccc1-2	23.8%[57.5 µM]	2.1%	0.0%	/
Cc1nc2cccnc2n1-c1cccc(C(=O)N2CCN(c3cccc(Cl)c3)CC2)c1	-1.3%	?	-31.3%	/
Cc1cc(C)nc(NC(=S)N2CCN(Cc3cccc(C(F)(F)F)c3)CC2)c1	/	/	/	/	Sfp qHTS opt=6.63µM*;Bsub HM489 growth=?;Sfp PPTase gel=?;Sfp SAR2=11.5µM*;HSD17B4 counter=-15.1%;ALDH1A1 counter=12.1µM*

Bioassay records from PubChem.
